The campaign covered roughly 220,000 compounds. About 2,000 (0.91%) were called active. Inconclusive results (about 2%) are left out. A selection follows. Results with a measured potency or affinity are listed apart. Values without a mark were called inactive. No stated cut-off is given here; in the data, inconclusive means inhibition above about 80% without an active follow-up result; inactive means below that; test concentration not stated here.

The assay can be described thus: M. tuberculosis H37Rv growth inhibitors, H37Rv strain (AID 1626).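 Further: bacteria incubated seven days before Alamar blue readout; 0% = bacteria only wells and 100% = bacteria with antibiotic wells.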 As to conditions: stronger effect = higher value, concentration not given here.
Turning to `O=C(Cn1nc(-c2nn(CC(=O)c3ccccc3)c3[n+]2CCCCC3)[n+]2c1CCCCC2)c1ccccc1`, the inhibition was 6.97%.

In the case of `Cc1ccc(-c2cn(-c3ccc(OC(F)F)cc3)c3[n+]2CCCCC3)cc1`, the inhibition is -4.29%.

`O=C(O)CCCC(=O)NNC(=O)c1cccc(Br)c1`: the inhibition was 0.6%.

As to `CCOc1cc(CNCCc2ccc(S(N)(=O)=O)cc2)cc(Cl)c1OCc1ccccc1`, the inhibition was 58.8%.

Turning to `COc1cc(CNCc2ccccc2)cc(Cl)c1OC`, the inhibition was 4.65%.

On to `O=C(O)c1ccc(COc2ccccc2/C=C2\NC(=O)N(Cc3ccccc3F)C2=O)cc1`, for which the inhibition is -2.79%.

As to `CN=C(Nc1ccccc1)SC1CC(=O)N(c2ccc(C(=O)OC)cc2)C1=O` (stereo unspecified), the inhibition is -2.27%.

As for `CN=C(Nc1ccccc1OC)SC1CC(=O)N(c2ccc(C(=O)OC)cc2)C1=O` (stereo unspecified), the inhibition is 7.4%.

With `COc1ccc(N=Cc2c(O)n(Cc3ccccc3)c(=S)[nH]c2=O)c(OC)c1`, the inhibition was 6.73%.

For the compound `O=C(CSc1nnc(-c2cccnc2)n1-c1ccccc1)NCc1ccc2c(c1)OCO2`, the inhibition is 6.03%.

As to `CC(Oc1ccc(Cl)cc1Cl)c1ccn[nH]1` (stereo unspecified), the inhibition is 2.27%.

Take `O=C(O)CCC(=O)NN1C(=O)c2ccccc2NC1c1ccco1` (stereo unspecified): the inhibition was -6.39%.

As to `CC(=O)Nc1ccc2[nH]c3ccccc3c2c1`, the inhibition is 10.6%.

In the case of `COc1ccc(NC(=O)c2cc3ccc4c5ccccc5[nH]c4c3cc2O)cc1`, the inhibition is 2.53%.

With `CC(OC(=O)c1ccccc1O)C(=O)Nc1cccc(Cl)c1` (stereo unspecified), the inhibition is 3.01%.

`CCOc1ccc2nc(NC(=O)C3=NNC(=O)CC3)sc2c1`: the inhibition was 46.3%.

Regarding `CCOc1ccc2nc(NC(=O)Nc3ccccc3)sc2c1`, the inhibition is 1.1%.

For `CCOc1ccc2nc(NC(=O)c3cccnc3)sc2c1`, the inhibition is 3.09%.

Take `CCOC(=O)Cc1nnc(NC(=O)C(CC)Sc2nc(C)cc(=O)[nH]2)s1` (stereo unspecified): the inhibition was -0.83%.

As for `CCC(Sc1nc(C)cc(=O)[nH]1)C(=O)Nc1nnc(C)s1` (stereo unspecified), the inhibition is -7.53%.

With `CCOc1ccc2nc(NC(=O)c3ccoc3C)sc2c1`, the inhibition was 8.64%.

Take `c1ccc(CNC2=NCCCCC2)cc1`: the inhibition was -3.52%.

Turning to `COCCN(CC(=O)NC1CCCCC1)C(=O)CSc1nc2ccccc2o1`, the inhibition was -4.79%.

As for `CC(C)N1C(=O)c2ccc(C(=O)O)cc2C1=O`, the inhibition is 2.62%.

Regarding `CCOC(=O)C1=C(C)NC(=S)N(C=O)C1c1ccccc1` (stereo unspecified), the inhibition was 6.03%.

On to `Cc1ccc(SCC(=O)NCc2cccnc2)cc1`, for which the inhibition was -4.12%.

Regarding `O=c1[nH]c2ccccc2c(O)c1O`, the inhibition is -3.51%.

With `O=c1[nH]c2ccccc2c2nc3ccccn3c12`, the inhibition is -1.5%.

In the case of `Cc1ccc(-c2nc(CS(=O)CC(=O)NCc3ccccc3)c(C)o2)cc1` (stereo unspecified), the inhibition was 3.18%.

As for `CS(=O)(=O)N1CCC(C(=O)Nc2ccc(Oc3ccccc3)cc2)CC1`, the inhibition is 2.66%.

`O=C(Nc1ccc(Oc2ccc(NC(=O)C3CCCO3)cc2)cc1)C1CCCO1` (stereo unspecified): the inhibition is -8.27%.

Consider `O=C(Nc1ccc(Cc2ccc(NC(=O)C3CC3)cc2)cc1)C1CC1`, for which the inhibition was 7.74%.

`COc1ccc(NC(=O)C2CCCO2)cc1` (stereo unspecified): the inhibition is -10%.

Turning to `O=C(Nc1ccc(Nc2ccccc2)cc1)C1CC1`, the inhibition was -4.99%.

Turning to `O=C(Nc1ccc(N2CCOCC2)cc1)C1CC1`, the inhibition was -4.12%.

For `O=C(CCc1n[nH]c(=O)[nH]c1=O)N1CCCCC1`, the inhibition is -1.04%.

In the case of `COc1cc(C(O)P(=O)(OCC(C)C)c2ccc(N(C)C)cc2)cc(OC)c1OC` (stereo unspecified), the inhibition was -2.15%.

For `CCCc1[nH]nc2c1C(c1ccc(OCCN3CCOCC3)c(OC)c1)C(C#N)=C(N)O2` (stereo unspecified), the inhibition is -0.42%.

For the compound `CN1CCN(c2nc(-c3cccnc3)nc3scc(-c4ccccc4)c23)CC1`, the inhibition is -0.01%.

In the case of `CCC(CO)Nc1nc(CN2CCCCC2)nc2scc(-c3ccccc3)c12` (stereo unspecified), the inhibition is 7.81%.

In the case of `OCC1CCCN(c2nc(CN3CCCCC3)nc3scc(-c4ccccc4)c23)C1` (stereo unspecified), the inhibition is 1.65%.

For the compound `CC1CCCN(c2nc(-c3cccnc3)nc3scc(-c4ccccc4)c23)C1` (stereo unspecified), the inhibition is 10.2%.

As for `CCCn1nc(C(=O)Nc2nnc(CC)s2)c2ccccc2c1=O`, the inhibition is -9.02%.

As for `CC1CN(C(=O)N(C)C)CCN1C(=O)N(C)C` (stereo unspecified), the inhibition was -15.9%.

Consider `CC(=O)c1c(-c2ccc(Cl)cc2Cl)noc1C`, for which the inhibition is 2.75%.

Turning to `COc1cc(NC(=O)c2ccc(OC)c([N+](=O)[O-])c2)ccc1NC(=O)c1ccco1`, the inhibition was -4.07%.

Regarding `COc1ccccc1NC(=S)N(Cc1ccco1)Cc1cc2cc(C)c(C)cc2[nH]c1=O`, the inhibition was 6.98%.

`Cc1ccc(S(=O)(=O)Nc2nc3cc(C)c(C)cc3[nH]2)cc1`: the inhibition is 8.1%.

For `Cn1c(SCC(=O)N2CCCC2)nc2ccccc21`, the inhibition is 3.37%.

For `Cc1nn(C)cc1CNC(=O)c1cnn2c1NC(c1ccc(Br)cc1)CC2C(F)(F)F` (stereo unspecified), the inhibition was 3.8%.

For the compound `CCCn1cc(NC(=O)c2cc3n(n2)C(C(F)(F)F)CC(c2ccccc2)N3)cn1` (stereo unspecified), the inhibition was 0.85%.

With `Cc1c(CNC(=O)c2cnn3c2NC(c2ccccc2)CC3C(F)(F)F)cnn1C` (stereo unspecified), the inhibition was -9.25%.

For `O=C(NCc1ccco1)c1cnn2c1NC(c1ccccc1)CC2C(F)(F)F` (stereo unspecified), the inhibition is 2.86%.

As to `O=C(NCc1ccco1)c1cc2n(n1)C(C(F)(F)F)CC(c1ccc(Br)cc1)N2` (stereo unspecified), the inhibition was 74.2%.

Turning to `O=C(NCc1ccco1)c1cc2n(n1)C(C(F)(F)F)CC(c1ccc(F)cc1)N2` (stereo unspecified), the inhibition was 42%.

Take `O=C(O)c1cc2n(n1)C(C(F)(F)F)CC(c1ccccc1)N2` (stereo unspecified): the inhibition is -8.1%.

With `O=C(NCc1cccc(Cl)c1)c1cnn2c1NC(c1ccco1)CC2C(F)(F)F` (stereo unspecified), the inhibition was 6.69%.

Consider `Nc1nnc(CCCCCCCCCCc2nnc(N)s2)s1`, for which the inhibition is -1.56%.

Turning to `CC(C)(C)n1nc2c(c1NC(=O)COc1ccc(Cl)cc1)CS(=O)(=O)C2`, the inhibition is 1.01%.

As to `CCN(C(=O)COC(=O)/C=C/c1ccc(S(=O)(=O)N2CCc3ccccc32)cc1)C1CCS(=O)(=O)C1` (stereo unspecified), the inhibition is -3.11%.

`Cc1c(Cl)cccc1S(=O)(=O)N1CCC(C(=O)NNC(=O)C2CC2)CC1`: the inhibition is 0.53%.

In the case of `CCOC(=O)c1c(C)[nH]c(C(C)=O)c1C`, the inhibition is -0.35%.

For the compound `COC(=O)c1ccc(C2C(C(C)=O)=C(O)C(=O)N2CCO)cc1` (stereo unspecified), the inhibition is -1.96%.

For the compound `COc1cccc(NC(=O)N[C@@H](Cc2ccccc2)C(=O)O)c1`, the inhibition was 1.84%.

In the case of `CN(C)c1ccnc(SCc2ccccc2Cl)c1C#N`, the inhibition is 11.8%.

In the case of `Cc1ccc(C2CC(C(F)(F)F)n3ncc(C(N)=O)c3N2)cc1` (stereo unspecified), the inhibition was -4.41%.

For the compound `COc1cccc(C2CC(C(F)(F)F)n3ncc(C(=O)NCc4ccco4)c3N2)c1` (stereo unspecified), the inhibition is 3.27%.

As for `Nc1nc(Cn2nnc(-c3ccccc3Cl)n2)nc(N2CCOCC2)n1`, the inhibition is -0.22%.

For the compound `COc1ccc(Cl)cc1C(=O)NNC(=O)CCNC(C)=O`, the inhibition is -6.02%.

Consider `Cc1ccc(C(=O)/C=C2/NC(=O)CS2)cc1`, for which the inhibition was -4.36%.

As for `O=C1CS/C(=C/C(=O)c2ccccc2)N1`, the inhibition is -2.65%.

Turning to `COC(=O)CN1C(=S)N(c2ccc(OC)cc2)C(=O)/C1=C/c1cccs1`, the inhibition is 4.42%.

On to `c1ccc(Cc2nnc(N3CCOCC3)c3ccccc23)cc1`, for which the inhibition is -4.25%.

For `CN(C)S(=O)(=O)c1cc(C(=O)NCc2ccccc2)c(Cl)cc1Cl`, the inhibition was -5.51%.

For the compound `COc1ccc(CCN(C)C(=O)c2ccc(S(=O)(=O)NCc3ccco3)cc2)cc1OC`, the inhibition was 2.54%.

`CC1=C2C3OC(=O)C(C)[C@@H]3CC[C@](C)(O)C2C2C3C4C5(C12)[C@H]1OC(=O)[C@@H](C)C1CC[C@]4(C)O[C@]5(C)[C@@H]3O` (stereo partly specified): the inhibition is 17.2%.

In the case of `Cc1nc2cc3sc(C)nc3cc2s1`, the inhibition was -1.33%.

Turning to `Nc1ccc(-c2nc3ccc(N)cc3s2)cc1`, the inhibition was -3.52%.

Take `CCc1ccccc1NC(=O)CSC1=C(C#N)C(c2ccc3c(c2)OCO3)C2=C(CCCC2=O)N1` (stereo unspecified): the inhibition was 4.73%.

On to `CCN(CC)CCNc1nc2cc(OC)c(OC)cc2c2nc(-c3ccccc3)nn12`, for which the inhibition was 75%.

Take `CCN(CC)CCCNc1nc2cc(OC)c(OC)cc2c2nc(-c3cccnc3)nn12`: the inhibition is 7.65%.

On to `CC(C)C(NS(=O)(=O)c1cccs1)C(=O)N(C)Cc1ccccc1` (stereo unspecified), for which the inhibition is -0.19%.

For the compound `Cc1cc(NC(=O)CSc2nnc(C3CC3)n2N)c([N+](=O)[O-])cc1C`, the inhibition is -1.15%.

As for `CCCCn1c2c(c(=N)c3c1CCC3)CCC2`, the inhibition is -7.84%.

Turning to `CCCCCn1c2c(c(=N)c3ccccc31)CCC2`, the inhibition was 7.75%.

For the compound `CCCCCCn1c2c(c(=N)c3c1CCC3)CCC2`, the inhibition is 1.15%.

With `CCCCCCCCCn1c2c(c(=N)c3c1CCC3)CCC2`, the inhibition is 56.5%.

Regarding `CCCCCCCn1c2c(c(=N)c3c1CCC3)CCCC2`, the inhibition is 13.8%.

As for `CCCCCCCn1c2c(c(=N)c3ccccc31)CCC2`, the inhibition was 9.19%.

In the case of `COC(=O)Cc1c(O)ccn(C2CC2)c1=O`, the inhibition was -1.41%.

On to `CC(C)C(NS(=O)(=O)c1cccs1)C(=O)NCc1ccccc1Cl` (stereo unspecified), for which the inhibition is -0.44%.

Turning to `Cn1c(SCC(=O)N2CCCc3ccccc32)nnc1-c1cccs1`, the inhibition is 11.9%.

On to `COc1cc(NC(=O)c2ccc(Cl)cc2)c(OC)cc1NC(=O)CN1CCOCC1`, for which the inhibition was -0.92%.

With `COc1cc(NC(=O)c2ccccc2)c(OC)cc1NC(=O)CN1CCCCC1`, the inhibition is 25.5%.

As to `Cc1cc(NC(=O)c2cc(-c3ccccc3)on2)no1`, the inhibition was -3.83%.

Regarding `CCOC(=O)CC(=O)CSc1nc(C)cc(-c2cccnc2)c1C#N`, the inhibition was 0.1%.

The inhibition is the relative decrease from the control value, in per cent.

The record behind these values is PubChem BioAssay AID1626 (SRMLSC, 2009).
